G9a block = qHTS Assay for Inhibitors of Histone Lysine Methyltransferase G9a; Potency, µM (titrated, usually from 102 µM), for the others: at the top dose activity, negative = inhibition, usual class: inhibitors; Histone-lysine N-methyltransferase EHMT2 (Homo sapiens), Q96KQ7; G9a H3K9 monomethylation, AlphaScreen, 2 h; 350,000 tested, 8.8% active; AID 504332, 2011; note: % is set by controls: 0 for no effect and ±100 for the full control effect; nearly all actives have a fitted effect of over 75% in size
Target sequence (Q96KQ7 913-1193 limits assumed): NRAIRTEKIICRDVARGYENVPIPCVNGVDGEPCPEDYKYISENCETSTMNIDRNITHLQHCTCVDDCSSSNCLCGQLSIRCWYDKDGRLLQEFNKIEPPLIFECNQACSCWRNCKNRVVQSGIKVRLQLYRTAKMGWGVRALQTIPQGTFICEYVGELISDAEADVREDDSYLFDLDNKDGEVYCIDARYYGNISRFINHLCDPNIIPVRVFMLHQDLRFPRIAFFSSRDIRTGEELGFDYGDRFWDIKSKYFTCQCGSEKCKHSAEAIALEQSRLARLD
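AlphaScreen detection with an anti-monomethyl H3K9 antibody quantified product after a 2 h room-temperature reaction containing 500 nM biotinylated H3K9 peptide, 20 µM SAM and 20 nM enzyme, which had been preincubated 15 min with compound.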
JMJD2A Tudor inh = qHTS Assay for Inhibitors of JMJD2A-Tudor Domain; AID 504339, 2011; Potency, µM (titrated, usually from 114 µM), for inactives: top-dose activity change, negative = inhibition, most hits filed as inhibitors; Lysine-specific demethylase 4A (Homo sapiens), O75164; AlphaScreen JMJD2A-Tudor / H3K4me3 peptide binding; 390,000 tested, 4.4% active; note: % is set by controls: 0 for no effect and ±100 for the full control effect; nearly all actives have a fitted effect of over 50% in size
HP1b chromo inh = HTS for Inhibitors of HP1-beta Chromodomain Interactions with Methylated Histone Tails; Chromobox protein homolog 1 (Homo sapiens), P83916; 390,000 tested, 0.56% active; AlphaScreen HP1-beta / biotin-H3K9me3 peptide binding; Potency, µM (titrated, usually from 114 µM), inactives show top-dose activity change, negative = inhibition, most hits filed as inhibitors; AID 540317, 2011; note: nearly all actives have a fitted effect of over 70% in size
Target sequence (P83916 whole entry, looked up): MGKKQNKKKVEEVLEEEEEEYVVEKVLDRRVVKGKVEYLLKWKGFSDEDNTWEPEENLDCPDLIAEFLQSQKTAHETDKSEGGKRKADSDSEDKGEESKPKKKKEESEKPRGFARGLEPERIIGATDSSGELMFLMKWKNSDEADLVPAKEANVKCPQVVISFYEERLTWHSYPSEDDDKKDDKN
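HP1-beta protein (50 nM final) preincubated 30 min at room temperature with biotinylated H3(1-18)K9me3 peptide (50 nM) in PBS pH 7.4, 0.01% Tween-20, then compound added for 30 min. AlphaScreen streptavidin donor/nickel chelate acceptor beads (10 ug/mL final), 30 min dark, luminescence read.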
L3MBTL1 inh = qHTS Assay for the Inhibitors of L3MBTL1; Lethal(3)malignant brain tumor-like protein 1 (Homo sapiens), Q9Y468; AlphaScreen L3MBTL1–H3K9me1 peptide binding; Potency, µM (highest dose often 57.1 µM), without a hit: at the highest dose activity, negative = inhibition, actives largely listed as inhibitors; 230,000 tested, 0.66% active; note: % is set by controls: 0 for no effect and ±100 for the full control effect; nearly all actives have a fitted effect of over 60% in size
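Displacement of a biotinylated histone H3(1-15) peptide monomethylated at Lys9 (75 nM) from L3MBTL1 (50 nM) was measured by AlphaScreen after a 30 min room-temperature compound incubation; cefsulodin titration served as intraplate control.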
BAZ2B inh = qHTS Assay for Inhibitors of BAZ2B; Bromodomain adjacent to zinc finger domain protein 2B (Homo sapiens), Q9UIF8; AlphaScreen BAZ2B-H3K14Ac peptide displacement; Potency, µM (series often up to 114 µM), inactives show top-dose activity change, negative = inhibition, usual class: inhibitors; 360,000 tested, 4.4% active; AID 504333, 2011; note: % is set by controls: 0 for no effect and ±100 for the full control effect; nearly all actives have a fitted effect of over 60% in size
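BAZ2B 50 nM plus b-H3(5-23)K14Ac 50 nM, PBS pH 7.4/0.01% Tween-20, 30 min RT; compound added (max 110 uM), 30 min RT; streptavidin donor/Ni-chelate acceptor beads 10 ug/mL final, 20 min dark; AlphaScreen read.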
Sfp PPTase inh = qHTS Assay for Inhibitors of Bacillus subtilis Sfp phosphopantetheinyl transferase (PPTase); 4'-phosphopantetheinyl transferase ffp (Bacillus subtilis), Q9F4F7; Biochemical Sfp PPTase activity, qHTS; Potency, µM, inactives show largest response in the series, negative = inhibition, actives largely listed as inhibitors; 310,000 tested, 3.5% active; AID 1490, 2009;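 note: the enzyme is Sfp with the accession as filed and its product quenches rhodamine fluorescence; 0% = enzyme reaction without inhibitor and -100% = no enzyme wells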
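With Hepes-Na pH 7.6 buffer containing 10 mM MgCl2, Sfp (15 nM) modified BHQ-2-YbbR (12.5 uM) using rhodamine-CoA (5 uM). Two reads 30 minutes apart at 525/598 nm yielded each well's rate.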
Starred values were filed as active, the others as inactive; u = inconclusive; x = not tested or not shown; [ ] = another dose, or the depositor's remark. This is a sample that favours compounds with a hit; in the whole collection about 12% have one here. Calls come from the whole dose curve; as a rule, active = well fitted curve in the direction sought with a large enough effect; inconclusive = small, poorly fitted or top-dose-only effect, or another doubt; inactive = no such curve, though single readings can be large; an effect the other way counts as inactive or inconclusive. Potency is the fitted concentration of half-maximal effect.

SMILES	G9a block	JMJD2A Tudor inh	HP1b chromo inh	L3MBTL1 inh	BAZ2B inh	Sfp PPTase inh
Cc1nn(CC(=O)NCc2ccc(N(C)C)cc2)c(=O)c2nn(-c3ccccc3)c(C)c12	u	-15%	40%	x	-33%	x
O=C1OC2(c3ccc(O)cc3Oc3cc(O)ccc32)c2ccccc21	u	x	x	x	x	-22%
S=C(Nc1ccccc1Cl)Nc1ccc(Cl)cc1Cl	-7%[59 µM]	-8%	14%	-2%	-3%	8%
O=C(c1cccc(C(=O)N2CCN(Cc3ccccc3)CC2)c1)N1CCN(Cc2ccccc2)CC1	u	-5%	30%	u	-1%	7%
CCCS(=O)(=O)c1c(S(=O)(=O)CCC)c2c(N)cccn2c1C(=O)c1ccc(OC)cc1	x	u	1%	-19%	u	-1%
CCC1S/C(=N/C(=O)NC2CCCCC2)NC1=O (stereo not given)	4%[59 µM]	-9%	33%	7%	-2%	10%
Brc1cccc(OCCCN2CCCCCC2)c1	10µM*	22µM*	u	-5%	50µM*	-22%
COCCOC(=O)/C(=C/c1ccc(OC(=O)c2ccccc2)cc1)C(C)=O	50µM*	-6%	36%	4%	-2%	u
Cc1ccc(NS(=O)(=O)c2ccc(NC(=O)N3CCCC3)cc2)cc1C	0%[59 µM]	-11%	26%[57 µM]	x	4%	x
O=C(NNc1ccccc1)Nc1cc(Cl)ccc1Cl	x	u	50µM*	x	x	x
COc1cccc2c1C(=N)c1c(O)c3c(c(O)c1C2=O)CC(O)(C(C)=O)CC3OC1CC(N)C(O)C(C)O1 (stereo not given)	x	40µM*	u	x	x	x
COc1ccc(NS(=O)(=O)c2ccc(NC(=O)c3ccccn3)cc2)cc1	-3%[12.7 µM]	-17%	17%	-3%	6%	x
Cc1ccc(OCCCCn2c(CCNC(=O)C3CCCCC3)nc3ccccc32)cc1	x	1%[57.1 µM]	12%[57 µM]	x	x	x
CCc1ccc(/C=C2\SC(=S)N(CCCC(=O)Nc3ccccc3C(=O)O)C2=O)cc1	32µM*	u	2%	x	u	-1%
COc1ccc(N=Nc2ccc(O)c3ncccc23)cc1	-7%[59 µM]	22µM*	-19%	x	6.3µM*	14%
COc1ccc(N/N=C(\C#N)C(=N)N2CCOCC2)cc1	28µM*	-31%	12%	x	-31%	-8%
c1ccc(N2CCN(c3nc4ccccc4n4nnnc34)CC2)cc1	7%[59 µM]	1%	48%	3.5µM*	12%	-17%
O=C(COc1cccc2ccccc12)Nc1ccc(Cl)cc1C(=O)O	79µM*	-27%	10%	x	-18%	-5%
COc1ccccc1NC(=O)Cn1c(=O)n(Cc2nc(C)no2)c(=O)c2cc3c(cc21)OCO3	-29%[59 µM]	-6%	14%	x	-7%	x
c1csc(Cc2nn3c(-c4ccncc4)nnc3s2)c1	13µM*	u	45%	u	u	u
NC(=O)c1c(NC(=O)Cn2nc(C(=O)O)c3ccccc3c2=O)sc2c1CCCC2	10%	-2%	34%	2%	-21%	-30%
COc1ccc(Nc2ncnc3c2cnn3-c2ccc(C)cc2)cc1Cl	0%[59 µM]	0%	47%	x	3%	x
CCc1nnc(NC(=O)c2cc(-c3ccco3)nc3ccccc23)s1	50µM*	u	-15%	u	40µM*	-14%
CCc1ccccc1NNC(=O)c1sccc1Cl	x	-24%	37%	x	x	x
COc1ccc(OC)c(-c2csc(NC(=O)CSc3ccc(Br)cc3)n2)c1	4%[59 µM]	-25%	20%	-15%	u	17%
SMILES	G9a block	JMJD2A Tudor inh	HP1b chromo inh	L3MBTL1 inh	BAZ2B inh	Sfp PPTase inh
Cc1cccc(C)c1Nc1nnc(SC/C(O)=C(\C#N)c2nc3ccccc3[nH]2)s1	14µM*	-26%	2%	-11%	-2%	0%
CCOC(=O)c1ccc(NC(=O)CCc2c(C)nc3c(c(C)nn3C)c2C)cc1	-4%[59 µM]	-22%	7%	x	1%	x
C=CCn1c(-c2ccccc2)c[nH]c1=S	u	7.9µM*	u	1%	-34%	79µM*
O=C(COC(=O)CC1CCCC1)Nc1cc2c(cc1Cl)C(=O)c1ccccc1C2=O	u	56µM*	-26%	x	56µM*	15%
COC(=O)N/N=C/c1cc(C)n(-c2cccc3ccccc23)c1C	-17%[59 µM]	u	u	-13%	79µM*	-10%
COc1ccc(C(=O)C[n+]2cccc(C)c2C)cc1[N+](=O)[O-]	x	5%	21%	14%	-8%	-5%
COc1ccc(Nc2nc(NCC3CCCO3)c3ccccc3n2)c(OC)c1 (stereo not given)	45µM*	u	-5%	u	u	15%
CC(C)(C)c1ccc(-c2n[nH]c(=S)n2CC2CCCO2)cc1 (stereo not given)	7.9µM*	32µM*	0%	2%	-19%	-27%
Cc1cc2c(cc(C(=O)OCC(=O)NC3CCCCC3)n2C)o1	x	22µM*	-29%[57 µM]	x	x	x
O=C(NCc1ccccc1)c1cccc(COc2ccc3c(c2)CCC3)c1	2%	4%	60%	13%	11%	16%
Cc1ccc(C(=O)NCC(=O)OC(C)C(=O)Nc2ccccc2[N+](=O)[O-])s1 (stereo not given)	x	-3%	29%	1%	x	x
CC(C)C[C@@H](CNCC(=O)[C@H](Cc1c[nH]c2ccccc12)NC(=O)c1[nH]cnc1C(=O)N[C@H](CN)CC(C)C)NC(=O)c1nc[nH]c1C(=O)N[C@@H](CC(=O)O)C(=O)O	x	40µM*	u	x	x	x
CN(C(=S)NCCN1CCOCC1)C(c1ccccc1)c1ccccc1	20µM*	10µM*	u	-4%	50µM*	-25%
CCOC(=O)N/N=C1/C[C@@H](O)[C@@H](O)[C@@H]2[C@H]3C(=O)N(c4ccc(F)cc4F)C(=O)[C@@H]3CC[C@H]12	x	x	x	x	x	6%
O=C(O)CCC/C=C\C[C@@H]1C(/C=C/[C@@H](O)COc2cccc(C(F)(F)F)c2)[C@@H](O)C[C@@H]1O (stereo not given in full)	29%[59 µM]	x	x	x	x	-6%
CC1(C)Cc2c(sc(NC(=O)/C=C/C(=O)O)c2C#N)CO1	x	-8%	40%	-9%	-9%	-11%
COc1ccc(N2CCN(CC(=O)Nc3ccccc3SC)CC2)cc1	-50%[12.7 µM]	u	u	-15%	50µM*	6%
COc1ccc(CNC(=O)c2ccc(NC(=O)N3CCCCc4ccccc43)cc2)c(OC)c1	2%[59 µM]	-29%	3%	x	-23%	x

Bioassay records: PubChem, National Center for Advancing Translational Sciences (NCATS)
